The list is not random: actives were taken first. Their share in the collection is about 4.3%.
HSF-1 act – increases HSF-1 driven luciferase reporter signal | NIH3T3-HGL HSF-1 luciferase reporter, MG132, 8 h; 100% = twice DMSO control signal | activation, % at 9 µM | 300,000 compounds, 1.7% hits | AID 504408;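 active = mean replicate activation of at least 50% with a set share of replicates each reaching 50%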
MITF TRPM1 HTS – increases MITF-driven TRPM1 promoter luciferase signal; activation, % at 12.5 µM; SK-MEL-5 TRPM1-promoter luciferase, 24 h; % of positive control, neutral wells = 0; 300,000 compounds, 0.75% hits;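 active = mean activation of at least 80% with every replicate also reaching 80%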
esBAF inh – blocks esBAF chromatin remodeling in mouse ES cells | Bmi1-luciferase knock-in reporter, 24 h; 100% = twice the neutral-well signal | 350,000 compounds, 2% hits | AID 602393 | reporter increase, % at 12.5 µM; in the data active = activation above about 40%;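 note: a rise in the Bmi1 reporter signal indicates esBAF inhibition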
SMARCA2 activ – SMARCA2 function activation, primary screen. AID 652017. 370,000 compounds, 1% hits. MG213 cells, MMTV-luciferase reporter, dexamethasone, overnight. activation, % at 9.1 µM; in the data active = activation above about 7.8%
HSF1 inh – HSF1 inhibition; 300,000 compounds, 0.77% hits; activity change, negative = inhibition, % at 7.5 µM (by protocol); AID 2098; NIH3T3-HGL HSE-luciferase, MG132-induced, luminescence 8 h; hits give low values;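 active = more than half of replicate wells show activity change below -50%, luminescence cut by over half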;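 note: luciferase reports HSF-1 transcriptional activity via heat shock element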
Wnt act – Wnt/beta-catenin pathway activation; Wnt/beta-catenin reporter cell assay, activator, plate reader; activation, % at 9.35 µM; 300,000 compounds, 1.2% hits; AID 743398; in the data active = activation above about 30%, passing the limit was not always enough
A number is an active result; – = inactive; ? = inconclusive; · = no result given.

SMILES | HSF-1 act | MITF TRPM1 HTS | esBAF inh | SMARCA2 activ | HSF1 inh | Wnt act
C[C@H]1CN([C@@H](C)CO)C(=O)c2cc(C#CC(C)(C)O)cnc2O[C@H]1CN(C)C(=O)C1CCCCC1 | · | · | – | · | · | ·
CC(C)NC(=O)N[C@@H]1CC[C@@H](CC(=O)NCc2ccc(Oc3ccccc3)cc2)O[C@@H]1CO | · | · | – | · | · | ·
CCOC(=O)Nc1sc2c(c1C#N)CCC(C)C2 (stereo not given) | – | 83 | ? | · | – | ·
CCOc1ccc(C(=O)Nc2ncccc2Cl)cc1 | – | – | 66 | – | – | ·
Cc1cc(SCC(=O)c2ccc(Cl)cc2)nc(=O)[nH]1 | – | – | – | – | – | 40
c1ccc(-c2cnc(-c3ccccn3)nn2)cc1 | – | – | – | – | – | 46
CC(=C/C(=O)O)/C=C/c1ccc([N+](=O)[O-])cc1 | · | – | · | – | · | –
O=C(NCc1nc(-c2ccc(Cl)cc2)no1)c1ccco1 | 56 | · | – | – | – | –
Cc1ccc(N(Cc2cc3ccc(C)cc3[nH]c2=O)C(=O)c2ccco2)cc1 | – | – | · | – | – | –
C[C@H](CO)N1C[C@H](C)[C@H](CN(C)Cc2ccncc2)Oc2c(NS(=O)(=O)c3cccs3)cccc2C1=O | · | · | – | · | · | ·
O=C(CCCl)Nc1nc2c(s1)CCc1ccccc1-2 | 175 | – | – | – | – | –
COc1cccc(NC(=O)c2cc3ccccc3cc2OC)c1 | – | · | 50 | – | – | 49
C[C@@H]1CCCCO[C@H](CN(C)CC2CCCCC2)[C@H](C)CN([C@@H](C)CO)C(=O)c2cc(NC(=O)Nc3ccc(C(F)(F)F)cc3)ccc2O1 | · | · | – | · | · | ·
CCc1c(C(=O)N/N=C/c2ccc(OCc3ccc(F)cc3)c(OC)c2)nnn1-c1nonc1N | 56.7 | – | – | – | – | –
CCOC(=O)Cc1cc(=O)n2[nH]c(-c3ccccc3)cc2n1 | – | – | – | · | – | –
C[C@H]1CN([C@@H](C)CO)C(=O)Cc2cc(NC(=O)Nc3ccccc3)ccc2O[C@H]1CN(C)Cc1ccc(C(F)(F)F)cc1 | · | · | – | · | · | ·
O=C(Nc1nnc(-c2ccco2)s1)C1CCCCC1 | – | – | 77 | – | – | ·
O=C(Nc1ccc(Cl)c(-c2nc3ccccc3[nH]2)c1)c1ccc2c(c1)OCO2 | – | – | · | – | – | –
COc1cccc2cc(C(=O)NCc3ccco3)c(=Nc3ccc(C(=O)O)cc3)oc12 | – | – | – | – | -63 | –
COc1ccc(/C=C(/NC(=O)c2ccccc2)c2nc3ccccc3[nH]2)cc1OC | – | – | – | – | – | ·
Oc1ccc(/C=N/NC(=S)NCC2CCCO2)cc1 (stereo not given) | – | – | – | – | – | ·
CCOc1ccc(/C=N/NC(=O)c2ccc(Cn3cc([N+](=O)[O-])cn3)o2)cc1 | – | – | – | – | -55 | –
C[C@H](CO)N1C[C@H](C)[C@H](CN(C)S(=O)(=O)c2ccc(F)cc2)Oc2c(NS(=O)(=O)c3ccc(Cl)cc3)cccc2C1=O | · | · | – | · | · | ·
Cc1nc(NC(=S)Nc2ccccc2)sc1C | – | – | · | – | – | 80
Cc1ccc(NC(=O)c2ccc(OC(=O)c3ccco3)cc2)cc1 | – | 121 | 54 | – | – | –
SMILES | HSF-1 act | MITF TRPM1 HTS | esBAF inh | SMARCA2 activ | HSF1 inh | Wnt act
Cc1ccc(C(=O)Nc2cccc(C(=O)NC3CCCC3)c2)cc1 | – | – | 50 | – | – | –
C/C(CC(=O)Nc1ccc(C)c(Cl)c1)=N\NC(=O)c1cccc(O)c1 | – | – | – | – | – | –
COc1ccc(NC(=O)C2C(c3ccc4c(c3)OCO4)=Nc3ccccc3N2C(=O)c2cccc(C(F)(F)F)c2)cc1 (stereo not given) | · | · | · | – | · | –
CCOC(=O)COn1c(-c2cccc(Cl)c2)nc2ccc([N+](=O)[O-])cc21 | – | 86.8 | · | – | – | ·
O=c1oc2ccc(Cl)cc2nc1/C=C(\O)c1cccs1 | 52.1 | · | · | – | – | –
CCC(=O)Nc1ccc2c(c1)C(=O)N(C)C[C@@H](OC)[C@H](C)CN(C(=O)c1ccccn1)[C@@H](C)CO2 | · | · | – | · | · | ·
CO[C@@H]1CN(C)C(=O)c2cc(NC(=O)Nc3ccccc3)ccc2OC[C@H](C)N(C(=O)CN(C)C)C[C@@H]1C | · | · | – | · | · | ·
O=c1c2cc(N3CCOCC3)ccc2[nH]c(=S)n1Cc1ccc(Cl)cc1 | 55.6 | – | 54.4 | – | – | ·
C[C@H]1CCCCO[C@H](CN(C)C(=O)c2ccncc2)[C@@H](C)CN([C@@H](C)CO)C(=O)c2cc(NC(=O)Cc3ccccc3)ccc2O1 | · | · | – | · | · | ·
NC(=O)c1ccsc1NC(=O)c1ccc(S(=O)(=O)N2CCCCC2)cc1 | – | · | 100 | – | – | –
O=C(CN1C(=O)COc2ccccc21)NCCCN1CCN(c2ccccc2F)CC1 | – | – | – | – | – | –
S=C(NCCN1CCOCC1)N/N=C/c1cccs1 | – | – | – | – | – | –
C=CCN1C(=O)C(Cc2ccc(OC)cc2)S/C1=N/N=C/c1ccco1 (stereo not given) | – | – | – | – | -57 | –
Cc1cccc(-c2cccc(NC(=O)C3CCCN(C(=O)c4csc(C)n4)C3)c2)c1 (stereo not given) | 60 | – | – | – | – | –
Cc1ccccc1NC(=O)c1cc2ccccn2n1 | – | – | · | – | – | 59
Cc1ccccc1Nc1c(-c2ccc(N3CCOCC3)cc2)nc2cnccn12 | – | – | 55.8 | – | – | 33.1
CO[C@@H]1CN(C)C(=O)c2cc(NC(=O)C3CCCC3)ccc2OC[C@H](C)N(C)C[C@H]1C | · | · | – | · | · | ·
NCC[C@H]1CC[C@H](NC(=O)Nc2ccc(F)cc2)[C@@H](CO)O1 | · | · | – | · | · | ·
CCOC(=O)c1c(C)[nH]c(C(=O)CN2C(=O)C(=O)N(CC(C)C)C2=O)c1C | – | – | · | – | – | –
O=C(C[C@@H]1CC[C@H]2[C@@H](COC[C@@H](O)CN2CCc2ccccc2)O1)NCc1ccccc1 | · | · | – | · | · | ·
C[C@H](CO)N1C[C@H](C)[C@@H](CN(C)S(=O)(=O)c2cn(C)cn2)OCCCC[C@H](C)Oc2ccc(NC(=O)Nc3ccc4c(c3)OCO4)cc2C1=O | · | · | 44.5 | · | · | ·
C[C@H]1CN([C@@H](C)CO)S(=O)(=O)c2ccc(C#Cc3ccccc3F)cc2O[C@@H]1CN(C)C | · | · | – | · | · | ·
c1nc(C2CCCCC2)cc2cc3c(cc12)OCO3 | · | – | 50.7 | – | · | –
COc1ccc(C(=O)Nc2nc3cc4c(cc3s2)OCCO4)c(OC)c1 | – | – | · | – | -61 | –
CC1(C)COC(/C=C/c2ccc([N+](=O)[O-])cc2)=N1 | 118 | – | · | – | – | –
SMILES | HSF-1 act | MITF TRPM1 HTS | esBAF inh | SMARCA2 activ | HSF1 inh | Wnt act
CS(=O)(=O)Nc1ccc2c(c1)[C@@H]1C[C@@H](CC(=O)NCc3cc(F)ccc3F)O[C@H](CO)[C@@H]1O2 | · | · | – | · | · | ·
BrC(/C=C\c1ccccc1)=N/Nc1nc(N2CCOCC2)nc(N2CCOCC2)n1 | 176 | – | · | – | – | –
CCc1nnc(NC(=S)Nc2ccccc2)s1 | – | – | · | 7.8 | – | –
CCOC(=O)C(CC)Sc1ccc2nnc(-c3cccnc3)n2n1 (stereo not given) | – | – | · | – | -72 | –
CCCC(=O)Nc1ccc2c(c1)OC[C@H](C)N(Cc1ccc(F)cc1)C[C@H](C)[C@@H](OC)CN(C)C2=O | · | · | – | · | · | ·
O=C(Nc1ccc2c(c1)OCO2)N1CCCc2ccccc21 | – | – | ? | – | – | 36
